Compound activity from PubChem.
Compounds with a hit are over-represented: about 2.4% of the library has one in this group of screens.
M1 antag: human M1 muscarinic receptor antagonists, primary screen, CHO-K1 cells, Fluo-8 calcium fluorescence, 1536-well. CHO-K1 hM1, ACh EC80 antagonist. AID 588852, 2011. Muscarinic acetylcholine receptor M1 (Homo sapiens), P11229. inhibition, % at 3 µM. 1.3% of 360,000 active;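 active = percent inhibition above its own plate's cutoff, namely the mean of that plate's compound wells plus 3 SD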;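 note: peak over basal fluorescence ratio during 140 s after agonist addition; 0% = ACh EC80 plus DMSO and 100% = DMSO alone without agonist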
Target sequence (P11229 whole entry, looked up): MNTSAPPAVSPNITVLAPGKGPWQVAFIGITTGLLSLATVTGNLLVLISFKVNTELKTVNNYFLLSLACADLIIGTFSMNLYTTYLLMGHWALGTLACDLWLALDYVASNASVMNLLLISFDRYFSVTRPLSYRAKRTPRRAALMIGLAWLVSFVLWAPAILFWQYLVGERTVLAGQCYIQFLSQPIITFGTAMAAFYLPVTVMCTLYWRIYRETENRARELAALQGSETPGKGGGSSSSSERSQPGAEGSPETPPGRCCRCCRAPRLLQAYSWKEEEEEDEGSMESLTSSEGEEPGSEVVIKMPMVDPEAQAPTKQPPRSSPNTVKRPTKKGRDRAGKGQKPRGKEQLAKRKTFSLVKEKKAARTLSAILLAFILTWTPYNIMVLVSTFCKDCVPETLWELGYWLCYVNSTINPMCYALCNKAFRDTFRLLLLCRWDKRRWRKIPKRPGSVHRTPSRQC
M1 ag parental: counter-screen for M1 agonists: effect in parental CHO-K1 cells. Fluo-8 calcium fluorescence; scaled to maximal ATP response, vehicle zero. activation, % at 3 µM. 0.48% of 360,000 active. AID 602248, 2012; in the data active = activation above about 15%;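 note: untransfected CHO-K1 host cells lacking M1 receptor as counterscreen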
CHO-K1 Ca antag: M1 antagonist counterscreen hit in parental CHO-K1 cells; inhibition, % at 3 µM; AID 602250; 0.6% of 360,000 active; ATP-induced calcium, Fluo-8 fluorescence;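 active = inhibition above a per-plate cutoff, the plate's mean sample inhibition plus 3 SD, cut at about 24% in these data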;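 note: 0% = DMSO plus EC80 ATP and 100% = DMSO alone without ATP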
CHRM1 PAM: human M1 muscarinic receptor positive allosteric modulators, primary screen, CHO-K1 cells, Fluo-8 calcium fluorescence, 1536-well | Muscarinic acetylcholine receptor M1 (Homo sapiens), P11229 | CHO-K1 hM1, ACh EC20; 0% = ACh EC20, 100% = maximal ACh | activation, % at 3 µM | 0.088% of 360,000 active; in the data active = activation above about 19%, passing the limit was not always enough
CHO-K1 Ca PAM: nonselective calcium activators in parental CHO-K1 cells, primary screen, counter-screen for M1 PAM project, cell-based, Fluo-8 calcium fluorescence, full deck, 1536-well; ATP EC20; 0% at ATP EC20, 100% at ATP max; activation, % at 3 µM; 0.02% of 360,000 active; AID 602247, 2012;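 active = activation above the run cutoff, the mean activation of all test compounds plus 3 SD, cut at about 40% in these data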;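 note: peak over basal fluorescence ratio in a 140 s read after ATP addition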
CHRM1 agonist: human M1 muscarinic receptor agonists, primary screen, Fluo-8 calcium fluorescence, CHO-K1 cells, HTS | CHO-K1 hM1, agonist mode; 0% DMSO, 100% acetylcholine EC100 | 0.33% of 360,000 active | activation, % at 3 µM | Muscarinic acetylcholine receptor M1 (Homo sapiens), P11229;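 active = activation above the run's mean compound activation plus 3 SD, cut at about 16% in these data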;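 note: peak over basal fluorescence ratio within a 140 s kinetic read after compound addition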
An asterisk follows results filed as active; . = no result shown.

SMILES	M1 antag	M1 ag parental	CHO-K1 Ca antag	CHRM1 PAM	CHO-K1 Ca PAM	CHRM1 agonist
Cc1cc(C)cc(OCC(=O)Nc2cccc(S(=O)(=O)NC3=NCCC3)c2)c1	4	1	-12	6	14	-1
CC(=O)c1ccc(S(=O)(=O)N2CCN(c3nc(-c4cccnc4)nc4ccccc34)CC2)cc1	76*	4	-8	-30	-3	-6
CCN(CC)C(=O)C1CCCN(C(=O)CCn2nnnc2CN2CCOCC2)C1 (stereo not drawn)	-14	0	1	9	0	-3
COCCNC(=O)C1(C)Cc2c(-c3ccc4c(c3)OCO4)ccnc2O1 (stereo not drawn)	-11	0	-17	5	15	-2
COc1cc2c(cc1OC)CN(CCC(C)c1ccc(Cl)cc1)CC2 (stereo not drawn)	43*	1	-10	-20	10	0
COc1ccc(N=Cc2c(O)c3ccccc3n2C(C)=O)cc1	-5	0	-4	4	3	-4
Cc1nn(C)cc1CN(C)C(=O)c1cc(-c2ccccc2)nc2ccc(Br)cc12	34*	7	-3	-7	-4	-1
CC(C)C(=O)Nc1ccc2c(c1)nc1n2CCSC1	-9	1	-11	11	16	-1
Cc1nnc2ccc(-c3cccc(NS(=O)(=O)c4ccccc4Cl)c3)nn12	2	0	-21	-3	7	-7
COCCn1nnnc1C(c1cccc(OC)c1OC)N1CCN(C2CCCCC2)CC1 (stereo not drawn)	-81	0	-4	24*	14	-2
O=C1CC(O)(C(F)F)Oc2ccc3ccccc3c21 (stereo not drawn)	5	0	0	-1	10	-4
O=[N+]([O-])c1ccc(CSCc2ccc([N+](=O)[O-])cc2)cc1	-20	1	-6	17	13	0
O=S(=O)(c1ccccc1)N1CCC(O)(CSc2ccc(Cl)cc2)CC1	27	6	29*	-7	-16	1
CCN1/C(=C/c2ccc3cccc(C)c3[n+]2CC)Sc2ccccc21	51*	10	24	-7	8	14
Cc1ccc2nc(SCc3nc4ccccc4c(=O)[nH]3)[nH]c2c1	-8	1	29*	4	-16	-6
CC(C)N1CC(C(=O)Nc2ccc(Cl)cc2Cl)CC1=O (stereo not drawn)	-6	1	6	8	2	-3
CC(=O)c1ccc(OCCCCOc2ccc(C(C)=O)cc2)cc1	-14	0	-13	6	12	-2
CC(C)C[C@H]1CN(CCCC[C@@H]2CNC(=O)C(=O)N2Cc2ccccc2)C(=O)C(=O)N1CC1CCCCC1	.	0	-11	.	3	.
COCc1ccc(C(=O)NCC2(N3CCCCC3)CCCCC2)cc1	2	16*	-2	1	-18	-9
Cc1cc2oc(C(=O)Nc3ccc(S(N)(=O)=O)cc3)c(C)c2cc1Cl	2	-1	28*	-6	-11	-3
CCCCNC(=S)Nc1ccc(Cl)cc1	14	10	31*	-10	-11	-3
Cc1cc(C(=O)Nc2ccc(Br)cc2)cs1	-2	4	-8	0	-3	-3
CC(C)c1ccc(CNC(=O)C(=O)Nc2nccs2)cc1	8	0	16	-5	-11	-5
CCOC(=O)C(=CNc1cc(C)ccc1-n1cccc1)C(=O)OCC	-12	0	-4	7	16	-5
CN1C(=O)c2cccc(NCCCN3C(=O)c4ccccc4C3=O)c2C1=O	-10	1	-14	8	-2	-6
SMILES	M1 antag	M1 ag parental	CHO-K1 Ca antag	CHRM1 PAM	CHO-K1 Ca PAM	CHRM1 agonist
CN(C)S(=O)(=O)c1cccc(COC(=O)c2cnccn2)c1	-23	1	-14	15	17	-7
N/N=C(\c1ccccc1)C12CN3CN(CN(C3)C1)C2	58*	0	4	-27	19	-9
Cc1ccc(C)c(NC(=O)C2CCN(S(=O)(=O)c3ccc4c(c3)NC(=O)CO4)CC2)c1	36*	2	-8	-3	4	-4
O=C(c1ccc(OC2CCN(C/C=C/c3ccccc3)CC2)cc1)N1CCCCC1	30*	1	0	-14	-12	-6
COc1ccc(-n2c(SCc3ccc([N+](=O)[O-])cc3)nnc2-c2ccccc2)cc1	0	16*	-1	5	25	-10
Cc1[nH]n(-c2ccccc2)c(=O)c1C(c1cccc([N+](=O)[O-])c1O)c1c(C)[nH]n(-c2ccccc2)c1=O	15	15*	13	-4	11	-2
COc1ccc(NS(=O)(=O)c2ccc(-c3coc(C)n3)cc2)cc1	-7	6	-11	15	9	9
OCCN1CCN(CC(O)COc2ccc(C34CC5CC(CC(C5)C3)C4)cc2)CC1 (stereo not drawn)	3	1	-2	3	18	-5
COc1cccc(CNc2ccc(F)c([N+](=O)[O-])c2)c1O	90*	3	13	-15	-16	3
O=C(CN1CCc2ccccc21)Nc1ccc2c(c1)OCCCO2	4	1	2	3	-14	-3
Cn1c(NCc2ccccc2O)nc2ccccc21	-2	0	6	1	4	-5
CCCN(C(=O)c1cccc(S(=O)(=O)N2CCN(Cc3ccccc3)CC2)c1)C1CCS(=O)(=O)C1 (stereo not drawn)	-9	0	-5	12	-14	-2
Fc1cccc(Cc2noc(CN3CCN(C4CCc5ccccc5C4)CC3)n2)c1 (stereo not drawn)	72*	4	-13	-26	26	-10
CCOC(=O)c1c(NC(=O)C(C)N2CCN(C(=O)c3ccco3)CC2)sc2c1CCCC2 (stereo not drawn)	37*	0	3	-11	2	20*
Fc1cccc(Cc2noc(CN3CCCN(C4Cc5ccccc5C4)CC3)n2)c1	93*	1	-11	-34	20	-13
CSc1ccc(CN2CCC(C)(Oc3cccc(C#N)c3)C2)cc1 (stereo not drawn)	36*	0	-7	-29	20	-9
S=C(Nc1ccc(Cl)cc1)NC1CCCCC1	1	10	10	-5	-6	0
CN(CC(=O)Nc1ccccc1Br)C(=O)c1ccc2c(=O)n3c(nc2c1)CCC3	-1	0	-6	3	7	-4
COc1cc(CNC(=O)C2CCCC2)cc(OC)c1OC	-26	1	-10	27*	12	1
